Source: PubChem (National Center for Advancing Translational Sciences (NCATS))
Sm TGR block: blocks Schistosoma mansoni thioredoxin glutathione reductase | hit rate 3% among 360,000 | purified TGR, DTNB reduction, TNB absorbance 405 nm | AID 485364 | Q962Y6 | Potency, µM (titrated, usually from 114 µM), most hits filed as inhibitors; further: nearly all actives have a fitted effect of over 60% in size
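TGR 20 nM + NADPH 100 uM (dispensed conc.), cpd preinc 15 min RT; start with NADPH (500 uM addition) then DTNB (15 mM addition). Kinetic TNB absorbance, 405 nm filter. Four-parameter Hill fit across titration.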
Cycloheximide cs: counter-screen for Shiga toxin inhibitors: cycloheximide protein synthesis inhibition; max response, %; hit rate 12% among 300,000; cell reporter, cycloheximide protein synthesis inhibition counterscreen; in the data active means max response mostly above about 13%, no sharp cut-off; inactive means mostly below about 14%; further: read at 38.3 µM for the half of the compounds with a filed dose
NS1 function inh: blocks influenza NS1 protein function. Potency, µM (top dose mostly 46.1 µM). hit rate 0.4% among 270,000. AID 2326; calls by dose curve; further: actives are rising curves; nearly all actives have a fitted effect of over 50% in size
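Recovery from NS1-induced slow growth read by OD600 in budding yeast switched to galactose assay medium (pH 6.0, -URA) at 1:100 dilution. Compound 23 nl per well; the matching strain lacking NS1 serves as control.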
Pf growth 48h: P. falciparum growth inhibition at 48 hours (one generation); P. falciparum luciferase growth in erythrocytes, 48 h; Potency, µM (doses to about 28.7 µM), hits mostly inhibitors; hit rate 5.9% among 310,000; AID 504832
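Growth was read as firefly luciferase luminescence after a 48 h, 37 C, 5% CO2 exposure of compounds to reporter-bearing P. falciparum cultures (0.1% parasitemia, 2% hematocrit final) in Albumax-supplemented RPMI 1640.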
Pf growth 96h: P. falciparum growth inhibition at 96 hours | P. falciparum luciferase reporter growth, 96 h | Potency, µM (top dose mostly 28.7 µM), usual class: inhibitors | hit rate 6.9% among 320,000
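Cell-based qHTS: luciferase-tagged P. falciparum in erythrocytes (2% hematocrit, 0.05% parasitemia final) incubated with compounds for 96 hours, 37 C, 5% CO2; luciferase detection reagent then added and luminescence measured.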
Shiga toxin inh: inhibitors of Shiga toxin in Vero cells; Vero cells, Shiga toxin protein synthesis inhibition reporter; AID 2315; inhibition, % at 38.7 µM; hit rate 9.2% among 290,000; in the data active means inhibition mostly above about 28%, no sharp cut-off; inactive means mostly below about 43%
Large screens that a line does not name were inactive. A selection: hits, their analogues and other compounds. The true share with any hit is near 21%. Unless noted, the call rests on the fitted dose curve; in most records, active means well fitted curve in the direction sought with a large enough effect; inconclusive means small, poorly fitted or top-dose-only effect, or another doubt; inactive means no such curve, though single readings can be large; an effect the other way counts as inactive or inconclusive.

COc1cccc(/C=C2\SC(=S)N(CCC(=O)NCCc3ccc(O)cc3)C2=O)c1	Pf growth 48h inconclusive, Pf growth 96h inconclusive
Cc1nc2ccc(NC(=O)Cc3ccccc3F)cc2s1	Cycloheximide cs 58.2, Shiga toxin inh 102.6 (no result: Sm TGR block)
Cc1cc(=O)nc2c3ccccc3n(CC(=O)NCCC3=CCCCC3)n12	Cycloheximide cs 40
COC(=O)c1cc2sccc2n1CC(=O)Nc1ccc(OC)c(OC)c1OC	NS1 function inh inconclusive, Pf growth 48h 2.1µM
COc1cc(/C=C/C(=O)OCC(=O)NC(=O)NC(C)C)ccc1O	Pf growth 48h inconclusive
O=C(O)C[C@@H](C(=O)O)C1c2ccccc2-c2ccccc21	none (no result: Sm TGR block, Cycloheximide cs, Pf growth 48h, Pf growth 96h, Shiga toxin inh)
Nc1ccc(Sc2cc(Cl)nc(N)n2)cc1	none
COc1ccc(S(=O)(=O)N=C2C=C(C)C(=O)C(C)=C2)cc1	Sm TGR block 32µM, Pf growth 48h inconclusive, Pf growth 96h inconclusive
Cc1ccc(NC(=O)CNc2cccc(S(=O)(=O)N3CCOCC3)c2)cc1F	Pf growth 48h 10µM, Pf growth 96h 6.6µM (no result: Cycloheximide cs, NS1 function inh, Shiga toxin inh)
Cc1ccc2scc(N3CCN(c4ccc(F)cc4)CC3)c(=O)c2c1	none (no result: Cycloheximide cs, NS1 function inh, Pf growth 48h, Pf growth 96h, Shiga toxin inh)
Cc1cc(C)c(NC(=O)C2C3/C=C\CCCCC32)c(C)c1 (configuration not stated)	none
COc1cccc(/C=N/Nc2cc(Cl)nc(C)n2)c1O	Cycloheximide cs 32, Pf growth 48h inconclusive, Shiga toxin inh 54
Cc1ccc(NC(=O)CCc2nc3cccnc3n2-c2ccccc2)cc1Cl	none (no result: Cycloheximide cs, NS1 function inh, Pf growth 48h, Pf growth 96h, Shiga toxin inh)
O=C(NCc1ccccc1)C1=C[C@@H](c2csc3ccccc23)C[C@@H](OCc2ccc(CO)cc2)O1	Pf growth 48h inconclusive, Pf growth 96h inconclusive
Cc1ccc(C(=O)OCc2cn(-c3ccccc3)nn2)cc1	Pf growth 48h 13µM, Pf growth 96h inconclusive (no result: NS1 function inh)
Cc1noc(C)c1CC(=O)Nc1ccc2c(c1)OCO2	none (no result: Cycloheximide cs, NS1 function inh, Shiga toxin inh)
C1=Nc2c(Nc3ccccc3)ncnc2Oc2ccccc21	Pf growth 96h 13µM
CCC1CCCCN1C(=O)c1cc(-c2ccc(Cl)c(Cl)c2)on1 (configuration not stated)	Cycloheximide cs 39, Shiga toxin inh 94
CCC(=O)N1c2ccccc2CC1C(=O)NCCc1ccccc1 (configuration not stated)	none (no result: Cycloheximide cs, NS1 function inh, Pf growth 48h, Pf growth 96h, Shiga toxin inh)
COc1ccc(C(=O)Nc2ccc(NC(=O)C3CC3)cn2)cc1	Pf growth 96h inconclusive
Fc1ccc(-n2nnc(-c3nccs3)n2)cc1	Cycloheximide cs 38, Shiga toxin inh 54
O=C(Nc1ccc(F)cc1)/C(Cl)=C/c1ccccc1	Cycloheximide cs 40, Shiga toxin inh 62
O=C(c1ccccc1)[C@@H]1[C@@H]2C(=O)N(c3ccc(F)cc3)C(=O)[C@@H]2C2CCCN21 (some centres not stated)	Sm TGR block inconclusive
c1cnc(N2CCN(c3ncc4c(n3)CCNC4)CC2)nc1	none (no result: Cycloheximide cs, NS1 function inh, Pf growth 48h, Pf growth 96h, Shiga toxin inh)
NNc1nnc2c3cc(F)ccc3n(CCc3ccccc3)c2n1	Pf growth 48h inconclusive, Pf growth 96h inconclusive
O=C(NCc1ccccc1Br)C1CCCO1 (configuration not stated)	Pf growth 96h inconclusive
COc1ccc(-c2nc(N)ncc2-c2ccc(OC)c(OC)c2)c(O)c1	none
O=C(Cc1ccc2c(c1)OCCO2)Nc1cc(Cl)ccc1N1CCOCC1	Pf growth 48h 12µM, Pf growth 96h inconclusive (no result: Cycloheximide cs, NS1 function inh, Shiga toxin inh)
COc1cccc(C(Nc2ccccn2)c2oc(CO)cc(=O)c2O)c1 (configuration not stated)	Sm TGR block 3.2µM (no result: NS1 function inh)
CCc1nnc2n1N=C(c1ccc(-c3cc(Cl)ccc3Cl)o1)CS2	Pf growth 96h 9.3µM (no result: Pf growth 48h)
O=C1COc2ccc(S(=O)(=O)N3CCN(c4ccccc4)CC3)cc2N1	Pf growth 96h inconclusive
O=C(c1cccc(-c2ccc(O)cc2)c1)N1CCOCC1	Cycloheximide cs 13 (no result: Pf growth 48h)
COc1ccc(C2(c3ccc(O)cc3O)CC(c3ccccc3Cl)NC(=S)N2)cc1 (configuration not stated)	Pf growth 48h 12µM
O=C(c1cc2nc(-c3ccco3)cc(C(F)(F)F)n2n1)N1CCCc2ccccc21	Pf growth 96h inconclusive
CCc1ccc(NC(=O)Cn2c(=O)n(CCC(C)C)c(=O)c3cccnc32)cc1	none (no result: Cycloheximide cs, NS1 function inh, Pf growth 48h, Pf growth 96h, Shiga toxin inh)
COC(=O)c1cc2sccc2n1CC(=O)Nc1cccc(SC)c1	Pf growth 96h 3.3µM
O=c1cc(-c2cccc(F)c2)[nH]c2cc(Cl)ccc12	none (no result: Sm TGR block, NS1 function inh, Pf growth 48h, Pf growth 96h)
CCc1cccc(NC(=O)CN2C(=O)CCc3cc(S(=O)(=O)N4CCOCC4)ccc32)c1	none (no result: Cycloheximide cs, NS1 function inh, Pf growth 48h, Pf growth 96h, Shiga toxin inh)
Cc1cccc(OCCCC(=O)Nc2ccc(N(C)C)cc2)c1	Cycloheximide cs 84, Shiga toxin inh 122
O=C(N/N=C/c1ccccn1)c1ccc(NC(=O)c2ccccc2Cl)cc1	none
O=C(COc1cccc2cccnc12)N/N=C/c1ccccc1O	Pf growth 48h inconclusive, Pf growth 96h inconclusive
Cc1cccc(Nc2nc(-c3ccc(O)cc3O)cs2)n1	Cycloheximide cs 38, Shiga toxin inh 109
Nc1ccccc1NC(=O)NC(=O)c1ccccc1	Cycloheximide cs 41.1 (no result: Shiga toxin inh)
Cc1sc(NC(=O)Cn2[nH]c(=O)c3ccccc3c2=O)nc1-c1ccccc1	NS1 function inh inconclusive, Pf growth 48h inconclusive, Pf growth 96h 12µM
O=C(c1cccs1)N1CCN(Cc2ccccc2)CC1	none
O=C(Nc1nccs1)c1csc2c1CCCC2	Cycloheximide cs 36, Pf growth 96h inconclusive, Shiga toxin inh 88
Cc1sc(NC(=O)/C=C/c2ccco2)c(C(=O)O)c1C	Sm TGR block 40µM, Cycloheximide cs 25, Pf growth 48h inconclusive
CCCC(=O)NC(c1ccc(OC)c(OC)c1)c1cc(Cl)c2cccnc2c1O (configuration not stated)	Pf growth 48h 9.3µM, Pf growth 96h inconclusive (no result: Sm TGR block)
